“And” between values parts separate entries of the source, which are not always exact repeats. Equal entries are not always repeated. Inconclusive results are not listed. A call without a number means that no potency is given here. The source made the active and inactive calls. Calls follow the shape of the dose curve; as a rule, active = well fitted inhibition curve with a large enough effect; inconclusive = small, poorly fitted or top-dose-only effect; inactive = flat fitted curve, though single readings scatter.

Results on 38 molecules are retold here after PubChem BioAssay (NCATS).
Potency is read from the fitted curve at half-maximal effect.

A short description of the assay: Primary qHTS for inhibitors of nuclear receptor binding SET domain protein 2 (NSD2) in an isogenic RCH-ACV NSD2 p.E1099K mutant (9B) (AID 1645876). Also: nearly all actives have a fitted effect of over 70% in size. The settings on record: RCH-ACV (leukaemia line) NSD2 E1099K (9B) viability, CellTiter-Glo, 72 h; series mostly up to 44.9 µM. For orientation: In qHTS, concentration-response curves come from the screen itself.
Regarding `C[N+]1(CC2COC(c3ccccc3)(C3CCCCC3)O2)CCCCC1` (stereo not drawn), the Potency was 21.1 µM (active). For `CNCCc1ccccn1`, the Potency entry is “inactive”. For the molecule `CN(Cc1ccc(C(C)(C)C)cc1)Cc1cccc2ccccc12`, the Potency result was “inactive”. Regarding `CC(C)[C@@H]1CC[C@@H](C)CC1=O`, the Potency result is “inactive”. In the case of `NC(=O)C1(N2CCCCC2)CCN(CCCC(=O)c2ccc(F)cc2)CC1` it was “inactive”; in that of `O[C@@H](c1cc(C(F)(F)F)nc2c(C(F)(F)F)cccc12)[C@H]1CCCCN1`, 7.5 µM (active); in that of `CN(C)CCOC(=O)C(c1ccccc1)C1(O)CCCC1` (stereo not drawn), “inactive”. As for `Nc1nc(Cl)nc2c1ncn2[C@@H]1O[C@H](CO)[C@@H](O)[C@@H]1F`, the Potency was 10.6 nM (active) and 52.5 nM (active). The figure for `C[C@@]12C(=O)OC(=O)[C@]1(C)C1CCC2O1` is 2.99 µM (active); for `CC(CNC1CCCCC1)OC(=O)c1ccccc1` (stereo not drawn) it is “inactive”. The entry for `OC1C(O)C(O)C(O)C(O)C1O` (stereo not drawn) is “inactive”; for `O=S(=O)(O)c1ccc(O)cc1` it is “inactive”; for `Nc1nc(-c2ccccc2)c(Br)c(=O)[nH]1` it is “inactive”. `CCCCCCCCCCCCCCCC(=O)O`: the Potency entry was “inactive”. The entry for `CC(=O)OCC(=O)[C@H]1CC[C@H]2[C@@H]3CCC4=CC(=O)CC[C@]4(C)[C@H]3CC[C@]12C` is “inactive”; for `CCCCC(CC)COC(=O)/C=C/c1ccc(OC)cc1` (stereo not drawn) it is “inactive”.

Turning to `CCCCCCCCCCCCCCCCO`, the Potency entry was “inactive”.

As for `Cc1ccc(-c2ncc(Cl)cc2-c2ccc(S(C)(=O)=O)cc2)cn1`, the Potency result was “inactive”. In the case of `CC(=O)O[C@]1(C(C)=O)CC[C@H]2[C@@H]3C=C(C)C4=CC(=O)CC[C@]4(C)[C@H]3CC[C@@]21C` it was “inactive”.

For `COc1ccc(CN(CCN(C)C)c2ncccn2)cc1`, the Potency entry was “inactive”. In the case of `CC(=O)Nc1ccc(OC(=O)c2ccccc2OC(C)=O)cc1` it was “inactive”; in that of `NS(=O)(=O)c1ccc(Cl)c(S(N)(=O)=O)c1`, “inactive”. In the case of `COc1cc([C@H]2Oc3cc([C@H]4Oc5cc(O)cc(O)c5C(=O)[C@@H]4O)ccc3O[C@@H]2CO)ccc1O` it was “inactive”; in that of `Nc1ccc(C(=O)NCC(=O)O)cc1`, “inactive”; in that of `FC(F)(F)C(F)(F)C(F)(F)C(F)(F)C(F)(F)C(F)(F)C(F)(F)C(F)(F)Br`, “inactive”. In the case of `CCN(CC)CCOC(=O)C1(c2ccccc2)CCCC1` it was “inactive”; in that of `Clc1cccc(C(c2ccc3nc[nH]c3c2)n2ccnc2)c1` (stereo not drawn), “inactive”; in that of `CCCCCCCCCCC[C@@H](C[C@@H]1OC(=O)[C@H]1CCCCCC)OC(=O)[C@H](CC(C)C)NC=O`, “inactive”. Take `CCN1CCN(C(=O)N[C@@H](C(=O)N[C@@H]2C(=O)N3C(C(=O)O)=C(CSc4nnnn4C)CS[C@H]23)c2ccc(O)cc2)C(=O)C1=O`: the Potency result is “inactive”. The figure for `CC[C@H](c1ccc(O)cc1)[C@@H](CC)c1ccc(O)cc1` is 11.9 µM (active). The figure for `O=c1[nH]c(=O)n([C@H]2C[C@H](O)[C@@H](CO)O2)cc1F` is 13.3 nM (active) and 29.5 nM (active). The entry for `CCC1Nc2cc(Cl)c(S(N)(=O)=O)cc2S(=O)(=O)N1` (stereo not drawn) is “inactive”; for `CCOC(=O)[C@H](CCc1ccccc1)N[C@@H](C)C(=O)N1[C@H](C(=O)O)C[C@@H]2CCC[C@@H]21` it is “inactive”. With `CCOc1cc(OCC)c(C(=O)CCC(=O)O)cc1OCC`, the Potency result was “inactive”. The entry for `CCCCC(CC)COC(=O)c1ccc(N(C)C)cc1` (stereo not drawn) is “inactive”; for `C[C@H]1O[C@@H](O[C@H]2CC[C@@]3(C)[C@H](CC[C@@H]4[C@@H]3C[C@@H](O)[C@]3(C)[C@@H](C5=CC(=O)OC5)CC[C@]43O)C2)C[C@H](O)[C@@H]1O[C@H]1C[C@H](O)[C@H](O[C@H]2C[C@H](O)[C@H](O[C@@H]3O[C@H](CO)[C@@H](O)[C@H](O)[C@H]3O)[C@@H](C)O2)[C@@H](C)O1` it is 0.0668 µM (active).

`NS(=O)(=O)c1cc2c(cc1Cl)NC(CC1CCCC1)NS2(=O)=O` (stereo not drawn): the Potency entry is “inactive”. For the molecule `C#C[C@]1(O)CC[C@H]2[C@@H]3[C@H](C)CC4=C(CCC(=O)C4)[C@H]3CC[C@@]21C`, the Potency was 23.7 µM (active).
